High-throughput results as filed in PubChem BioAssay.
IL1B secr inh: inhibitors of inflammasome signaling (IL-1 beta secretion). THP-1 LPS/ATP IL-1B secretion, AlphaLISA, 16 h; stronger effect = lower value. activity change, % at 57.5 µM. 360,000 compounds, 4.7% hits; in the data active = activity change below about -50%; inconclusive = mostly about -30% to -49%; note: % is set by controls: 0 for no effect and ±100 for the full control effect
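Secreted IL-1B measured by AlphaLISA bead assay after 16 h compound exposure of THP-1 cells; compounds (final up to 57.5 uM) added 1 h before LPS (250 ng/mL) and ATP (1.25 mM) stimulation; lower signal means less secretion.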
MCF10A rerep: inducers of DNA re-replication in MCF 10A breast cells; MCF 10A DNA re-replication, Hoechst nuclear intensity, 48 h; Potency, µM (doses to about 46.1 µM), for the others: at the highest dose activity, positive = re-replication, hits mostly activators; 350,000 compounds, 2.9% hits; AID 624296; note: potency is the fitted concentration of half-maximal effect; % of control where 0% means no effect; nearly all actives have a fitted effect of over 50% in size
VP16 counter: counter-screen for ROR gamma inhibitors: Gal4-VP16 reporter; Drosophila S2 Gal4-VP16 UAS-luciferase, luminescence, 20 h; Potency, µM (top dose mostly 53.6 µM), for inactives: top-dose activity, negative = inhibition, usual class: inhibitors; 310,000 compounds, 3.5% hits; AID 2546;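 note: Gal4-VP16 expression switched on by copper sulfate through the metallothionein promoter; potency is the fitted concentration of half-maximal effect; % is set by controls: 0 for no effect and ±100 for the full control effect; nearly all actives have a fitted effect of over 50% in size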
RORg inh: inhibitors of mouse ROR gamma transcriptional activity | 310,000 compounds, 5.4% hits | Potency, µM (doses to about 53.6 µM), for the others: at the highest dose activity change, negative = inhibition, usual class: inhibitors | AID 2551 | Drosophila S2 Gal4-RORgamma UAS-luciferase reporter, 20 h; note: potency is the fitted concentration of half-maximal effect; % is set by controls: 0 for no effect and ±100 for the full control effect; nearly all actives have a fitted effect of over 60% in size
Target sequence (P51450 whole entry, looked up, the tested form may be a part): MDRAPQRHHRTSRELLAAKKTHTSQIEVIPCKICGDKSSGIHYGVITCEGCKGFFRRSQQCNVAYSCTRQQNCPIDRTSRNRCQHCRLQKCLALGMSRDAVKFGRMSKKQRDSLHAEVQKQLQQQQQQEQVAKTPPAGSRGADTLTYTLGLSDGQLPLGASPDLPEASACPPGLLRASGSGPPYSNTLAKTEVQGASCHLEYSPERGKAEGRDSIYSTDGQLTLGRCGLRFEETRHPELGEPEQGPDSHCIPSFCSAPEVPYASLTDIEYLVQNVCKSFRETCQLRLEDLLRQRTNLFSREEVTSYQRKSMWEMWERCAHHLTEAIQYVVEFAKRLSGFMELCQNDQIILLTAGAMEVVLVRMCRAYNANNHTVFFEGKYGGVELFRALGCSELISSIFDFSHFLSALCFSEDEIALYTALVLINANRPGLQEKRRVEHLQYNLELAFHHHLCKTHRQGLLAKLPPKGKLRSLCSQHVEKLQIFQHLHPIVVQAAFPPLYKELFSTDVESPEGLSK
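Schneider cells (Drosophila), stable Gal4 DBD–ROR gamma + UAS-luc; 1 hr cmpd preincubation; Cu2+ induction 700 uM final; 20 hr ambient; luminescence.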
SW480 rereplic: induces DNA re-replication in SW480 colon adenocarcinoma cells; SW480 DNA re-replication, Hoechst DNA content imaging, 48 h; Potency, µM (titrated, usually from 46.1 µM), without a hit: top-dose re-replication activation, most hits filed as activators; 340,000 compounds, 1.8% hits; note: potency is the fitted concentration of half-maximal effect; % of control where 0% means no effect; nearly all actives have a fitted effect of over 55% in size
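DNA re-replication was detected as more nuclei of elevated Hoechst intensity after 48 hr exposure to compound (23 nL pinned per well of 250 cells).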
* hit, by the source's call; ? = inconclusive; . = no result given; [ ] = dose if it differs, or a comment. Only some compounds are listed: those with a hit (about 11% of all), similar ones and a draw of the others. Unless noted, calls come from the whole dose curve; as a rule, active = well fitted curve in the direction sought with a large enough effect; inconclusive = small, poorly fitted or top-dose-only effect, or another doubt; inactive = no such curve, though single readings can be large; an effect the other way counts as inactive or inconclusive.

SMILES	IL1B secr inh	MCF10A rerep	VP16 counter	RORg inh	SW480 rereplic
CC(=O)c1ccc(S(=O)(=O)Nc2cccc(-c3ccc4nncn4n3)c2)cc1	37	17%	-6%	28%	-8%
N#Cc1c(-c2cccs2)cc(-c2ccccn2)nc1N	-11	?	7.9µM*	?	?
N#Cc1ccc(CS(=O)(=O)c2ccccc2)cc1	.	.	-14%	-5%	.
CC1Cc2ccccc2N1C(=O)c1cc2cccnc2n(C)c1=O (configuration not stated)	31	0%	.	.	0%
CC[C@H](C)[C@H](NC(=O)[C@H](CO)NC(=O)[C@H](C)NC(=O)[C@H](C)NC(=O)[C@H](CCC(N)=O)NC(=O)[C@H](CCCCN)NC(=O)[C@H](CCCN=C(N)N)NC(=O)[C@@H](N)CS)C(=O)N[C@@H](CCCCN)C(=O)N[C@H](C(=O)N[C@@H](C)C(=O)N[C@H](C(=O)N[C@@H](CO)C(=O)O)C(C)C)C(C)C	.	.	-3%	1%	.
C=CCSc1nnc(-c2sc(-c3ccccc3)nc2C)n1C	-11	6%	18%	30%	-8%
CC(=O)c1sc(NC(=O)c2cc3c(C)nn(-c4ccccc4)c3s2)nc1C	-16	8%	-8%	-8%	-5%
Cc1cc(C)c(OCC(=O)OCC(=O)NCCC2=CCCCC2)c(C)c1	5	1%	.	.	-4%
Cc1ccc(NC(=S)N(CCCN2CCN(C)CC2)Cc2cccs2)cc1C	-61*	?	-5%	4%	-14%
CCc1ccc(/C=C2\SC(=S)N(CCCC(=O)Nc3ccccc3C(=O)O)C2=O)cc1	25	14%	20µM*	5µM*	3%
CN(C)c1ccc(/C=C/C(O)=C2/C(=O)N(C)C3(C)CC2c2ccccc2O3)cc1 (configuration not stated)	.	.	-16%	-9%	.
Cc1c(CCOC(=O)c2ccccc2)sc[n+]1Cc1ccccc1	3	?	-7%	29%	-7%
CC(C)[C@H](NC(=O)c1ccco1)C(=O)Nc1ccc(OC(F)F)cc1	-6	-19%	-5%	9%	5%
COc1cc(C=C(c2nc3ccccc3s2)c2nc3ccccc3s2)ccc1O	-90*	21µM*	6%	1%[10 µM]	?
Cc1ccc(C)c(S(=O)(=O)N2CCN(C(=O)c3ccncc3)CC2)c1	12	-1%	.	.	-8%
C/C(=N\NC(=O)c1ccn(C)n1)c1ccc(NC(=O)C2CCCC2)cc1	59	3%	17%	5%	-2%
COc1cc(-c2ncc3ccccn23)cc(OC)c1OC	?	?	-4%	4%	-10%
c1cncc(-c2nc(NCc3cccs3)c3ccccc3n2)c1	-7	0%	-11%	29%	0%
CCOC(=O)c1c(C)oc2c1C(=O)c1ccccc1C2=O	60	28%	-22%	?	3.7µM*
CC1CCCC(NC(=O)CN2CCN(S(=O)(=O)c3ccc(Br)s3)CC2)C1C (configuration not stated)	?	8%	.	.	0%
CN(C)/C=C(\C#N)c1nc2ccccc2[nH]1	-11	-23%	11%	22%	-10%
Cc1ccc(/C=N\NC(=O)c2cc([N+](=O)[O-])cc([N+](=O)[O-])c2)o1	11	4%	?	2.5µM*	2%
CCN1C=C(C(=O)OC)C(c2cccc(OC)c2OC)C(C(=O)OC)=C1	24	?	8%	8%	16µM*
Cc1nc(NCc2ccccc2)c2nc(-c3ccccc3)n(CCCN3CCCCC3C)c2n1 (configuration not stated)	.	.	-6%	-38%	.
Cc1cccc([C@@H]2[C@@H]3C(=O)N(Cc4ccccc4)C(=O)[C@@H]3[C@]3(Cc4ccccc4)C(=O)N(c4ccc(C(F)(F)F)cc4)C(=O)N23)c1	-1	-6%	.	.	-4%
Cn1nc(C(C)(C)C)cc1C(=O)Sc1cccc(Br)c1	-81*	?	-18%	?	-35%
CC1=CC(C)(C)N2C(=O)C3(N=C(N)NC(Nc4ccccc4)=N3)c3cc(C)cc1c32 (configuration not stated)	-78*	?	0%[0.365 µM]	6%	?
CCOC(=O)C1CCCN(C(=O)COc2ccc(S(=O)(=O)N3CCOCC3)cc2)C1 (configuration not stated)	-75*	-2%	.	.	-9%
Cc1ccc(C)c(S(=O)(=O)N2CCCC2CNC(=O)C(=O)NCCc2ccco2)c1 (configuration not stated)	7	?	.	.	-441%
N/C(=N\OC(=O)c1ccncc1)c1cccc([N+](=O)[O-])c1	-6	1%	-1%	7%	5%
